For 38 molecules, Potency and outcome results are on record in PubChem BioAssay (Tox21).

Each structure is given as a SMILES string. Where “and” joins values, the source holds several entries; their conditions need not be identical. Equal values may be shown once. Inconclusive results are not listed. Where a call stands in place of a potency, no number is given. A structure can be active in one record and inactive in another. Calls of active or inactive are those of the source. Unless noted, the call rests on the fitted dose curve; in most records, active means well fitted curve in the direction sought with a large enough effect in the repeat runs; inconclusive means weak or mixed curves; inactive means no such curve, though single readings can be large; an effect the other way counts as inactive or inconclusive.

Estrogen receptor (Homo sapiens), sequence (P03372 whole entry, looked up): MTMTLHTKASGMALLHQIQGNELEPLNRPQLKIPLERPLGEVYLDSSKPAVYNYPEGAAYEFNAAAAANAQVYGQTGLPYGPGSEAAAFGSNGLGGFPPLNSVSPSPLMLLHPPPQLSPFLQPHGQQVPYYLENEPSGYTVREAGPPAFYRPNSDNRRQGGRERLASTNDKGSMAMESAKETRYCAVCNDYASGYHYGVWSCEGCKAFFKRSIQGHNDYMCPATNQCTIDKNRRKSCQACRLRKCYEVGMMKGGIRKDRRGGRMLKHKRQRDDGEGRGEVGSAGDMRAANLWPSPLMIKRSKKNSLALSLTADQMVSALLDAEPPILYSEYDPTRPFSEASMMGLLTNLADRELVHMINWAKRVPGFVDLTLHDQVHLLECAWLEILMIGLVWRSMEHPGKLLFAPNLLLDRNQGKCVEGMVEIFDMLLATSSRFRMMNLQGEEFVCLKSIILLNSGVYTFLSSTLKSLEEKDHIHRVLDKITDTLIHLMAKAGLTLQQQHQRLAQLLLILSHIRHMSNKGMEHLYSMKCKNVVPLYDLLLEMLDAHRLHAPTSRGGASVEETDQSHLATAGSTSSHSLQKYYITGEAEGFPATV

Tested on in the first test: not listed separately
The test can be described thus: qHTS assay to identify small molecule antagonists of the estrogen receptor alpha (ER-alpha) signaling pathway using the BG1 cell line in the presence of 0.1 nM 17-beta-estradiol - cell viability counter screen (AID 1259241). Further: nearly all actives have a fitted effect of over 40% in size. Further: potency means the concentration at half of the fitted maximal effect. The note with it: VM7Luc4E2 (BG1) viability, CellTiter-Fluor protease, 22 h, 0.1 nM estradiol agonist added; series mostly up to 92.4 µM. The method in brief:
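Live-cell protease activity (CellTiter-Fluor fluorescence, 30 min) was read in the same wells after VM7Luc4E2 cells had been exposed to compounds with 0.1 nM 17beta-estradiol for 22 hr at 37C.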
(In qHTS, concentration-response curves come from the screen itself.)
With `Brc1ccc(Br)cc1`, the Potency result is “inactive”.
In the case of `COc1ccc(CO)cc1`, the Potency result was “inactive”.
For `NC(=O)CN1CCCC1=O`, the Potency result is “inactive”.
On to `CC(C)(c1ccccc1)c1ccc(O)c(C(C)(C)c2ccccc2)c1`, for which the Potency was 61.1 µM (active).
`NN=C(N)N`: the Potency entry is “inactive”.
The same measure, in the same setting: next, `CCOP(=O)(OCC)OCC`: “inactive”; `CCNCC`: “inactive”.
With `CC(O)CN(CC(C)O)CC(C)O` (stereo not given), the Potency entry is “inactive”.
Still for that read-out and setting: the entry for `CCNc1nc(Cl)nc(NC(C)(C)C#N)n1` is “inactive”; for `Cn1c(-c2ccccc2)cc(-c2ccccc2)[n+]1C` it is “inactive”; for `O=C1C(Cl)=C(Cl)C(=O)c2ccccc21` it is 24.4 µM (active).
On to `Cc1cc(Cl)ccc1N=CN(C)C`, for which the Potency entry is “inactive”.
The same measure, in the same setting: next, `Cl`: “inactive”.
The same measure, in the same setting: next, `Clc1cccc(Cl)c1`: “inactive”; `CCCCCCCCCC(CC)c1ccc(S(=O)(=O)O)cc1` (stereo not given): “inactive”.
Regarding `Nc1ccc([N+](=O)[O-])cc1N`, the Potency is 61.1 µM (active).
In the case of `CC(C)(O)C#N`, the Potency entry is “inactive”.
Same read-out and setting: next, `ClCC(Cl)CCl`: “inactive”.
Still for that read-out and setting: next, `O=P(OCCCl)(OCCCl)OCCCl`: “inactive”; `O=S(=O)(O)C(F)(F)C(F)(F)C(F)(F)C(F)(F)C(F)(F)C(F)(F)C(F)(F)C(F)(F)F`: “inactive”.
On the same count and under the same terms, the entry for `COP(=O)(NC(C)=O)SC` (stereo not given) is “inactive”; for `CS(=O)(=O)NC(=O)c1cc(Oc2ccc(C(F)(F)F)cc2Cl)ccc1[N+](=O)[O-]` it is “inactive”; for `[CH3][Sn]([Cl])([Cl])[Cl]` it is “inactive”.
Take `c1ccc(C2CO2)cc1` (stereo not given): the Potency entry was “inactive”.
On the same count and under the same terms, the entry for `O=C1Nc2ccc(Cl)cc2C(c2ccccc2)=NC1O` (stereo not given) is “inactive”; for `[Cl-].[Cl-].[Cl-].[Fe+3]` it is “inactive”.
`CCOP(=O)(O)OCC` (tested in a mixture with another compound): the Potency result is “inactive”.
The same measure, in the same setting: next, `ClC(Cl)(Cl)Br`: “inactive”.
Same read-out and setting: next, `CN(C)c1ccccc1`: “inactive”; `CCC[CH2][Sn]([Cl])([Cl])[CH2]CCC`: 1.74 µM (active) and 2.43 µM (active); `OC(c1ccc(Cl)cc1)(c1cncnc1)c1ccccc1Cl` (stereo not given): “inactive”.
Still for that read-out and setting: the entry for `N#CCCCCC#N` is “inactive”; for `CC1CC(=O)O1` (stereo not given) it is “inactive”.
Consider `CCCCSP(=O)(SCCCC)SCCCC`, for which the Potency result was “inactive”.
Still for that read-out and setting: next, `Nc1ncn[nH]1`: “inactive”.
The same measure, in the same setting: the entry for `N#CC(c1ccccc1)c1ccccc1` is “inactive”.

Tested on in the next test: not listed separately
The test can be described thus: qHTS assay to identify small molecule antagonists of the androgen receptor (AR) signaling pathway using the MDA cell line in the presence of 0.5 nM R1881 - cell viability counter screen (AID 1259242). Further: nearly all actives have a fitted effect of over 45% in size. Further: potency means the concentration at half of the fitted maximal effect. The note with it: MDA-kb2 viability, CellTiter-Fluor protease fluorescence, 16 h; series mostly up to 92.4 µM. The method in brief:
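Cells seeded at 3,000/well and allowed 5 hr at 37C, 0% CO2 before compound transfer and R1881 (0.5 nM final) addition; 16 hr later, live-cell protease fluorescence indicated cytotoxicity.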
As for `Brc1ccc(Br)cc1`, the Potency entry was “inactive”.
As to `COc1ccc(CO)cc1`, the Potency entry was “inactive”.
Turning to `NC(=O)CN1CCCC1=O`, the Potency result was “inactive”.
Same read-out and setting: next, `NN=C(N)N`: “inactive”; `CCOP(=O)(OCC)OCC`: “inactive”; `CCNCC`: “inactive”.
For `CC(O)CN(CC(C)O)CC(C)O` (stereo not given), the Potency result was “inactive”.
Still for that read-out and setting: the entry for `CCNc1nc(Cl)nc(NC(C)(C)C#N)n1` is “inactive”; for `O=C1C(Cl)=C(Cl)C(=O)c2ccccc21` it is 43.4 µM (active); for `Cc1cc(Cl)ccc1N=CN(C)C` it is “inactive”.
Same read-out and setting: next, `Cl`: “inactive”; `Clc1cccc(Cl)c1`: “inactive”; `CCCCCCCCCC(CC)c1ccc(S(=O)(=O)O)cc1` (stereo not given): “inactive”.
Same read-out and setting: next, `CC(C)(O)C#N`: “inactive”; `ClCC(Cl)CCl`: “inactive”; `O=[N+]([O-])c1ccc(Nc2ccccc2)cc1`: “inactive”.
With `O=P(OCCCl)(OCCCl)OCCCl`, the Potency result was “inactive”.
With `O=S(=O)(O)C(F)(F)C(F)(F)C(F)(F)C(F)(F)C(F)(F)C(F)(F)C(F)(F)C(F)(F)F`, the Potency result is “inactive”.
As to `COP(=O)(NC(C)=O)SC` (stereo not given), the Potency result is “inactive”.
Still for that read-out and setting: the entry for `CS(=O)(=O)NC(=O)c1cc(Oc2ccc(C(F)(F)F)cc2Cl)ccc1[N+](=O)[O-]` is “inactive”; for `[CH3][Sn]([Cl])([Cl])[Cl]` it is “inactive”.
Still for that read-out and setting: the entry for `c1ccc(C2CO2)cc1` (stereo not given) is “inactive”; for `O=C1Nc2ccc(Cl)cc2C(c2ccccc2)=NC1O` (stereo not given) it is “inactive”; for `[Cl-].[Cl-].[Cl-].[Fe+3]` it is “inactive”.
Same read-out and setting: next, `CCOP(=O)(O)OCC` (tested in a mixture with another compound): “inactive and 54 µM (active)”; `ClC(Cl)(Cl)Br`: “inactive”; `CN(C)c1ccccc1`: “inactive”.
Take `CCC[CH2][Sn]([Cl])([Cl])[CH2]CCC`: the Potency is 874 nM (active) and 611 nM (active).
On to `OC(c1ccc(Cl)cc1)(c1cncnc1)c1ccccc1Cl` (stereo not given), for which the Potency is 27.8 µM (active) and inactive.
On the same count and under the same terms, the entry for `N#CCCCCC#N` is “inactive”; for `CC1CC(=O)O1` (stereo not given) it is “inactive”.
On the same count and under the same terms, the entry for `CCCCSP(=O)(SCCCC)SCCCC` is “inactive”.
The same measure, in the same setting: next, `N#Cc1c(Cl)c(Cl)c(Cl)c(C#N)c1Cl`: 16.9 µM (active) and 13.7 µM (active); `Nc1ncn[nH]1`: “inactive”; `N#CC(c1ccccc1)c1ccccc1`: “inactive”.

A further test concerns the target Estrogen receptor (Homo sapiens) (UniProt P03372). As to the kind of experiment: qHTS assay to identify small molecule antagonists of the estrogen receptor alpha (ER-alpha) signaling pathway using the BG1 cell line in the presence of 0.1 nM 17-beta-estradiol (AID 1259244). Further: nearly all actives have a fitted effect of over 50% in size. Further: potency means the concentration at half of the fitted maximal effect. The following applies: VM7Luc4E2 (BG1) ERE-luciferase, antagonist mode, 0.1 nM E2, 22 h; series mostly up to 92.4 µM. The method in brief: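 Luciferase signal from VM7Luc4E2 ERE-reporter cells, co-dosed with test compound and 0.1 nM final 17beta-estradiol for 22 h, read with ONE-Glo.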
In the case of `CC(C)(c1ccccc1)c1ccc(O)c(C(C)(C)c2ccccc2)c1`, the Potency was 60.6 µM (active).
Consider `Cn1c(-c2ccccc2)cc(-c2ccccc2)[n+]1C`, for which the Potency was 5.44 µM (active) and 24.3 µM (active).
On the same count and under the same terms, next, `O=C1C(Cl)=C(Cl)C(=O)c2ccccc21`: 12.2 µM (active) and 19.3 µM (active); `CCC[CH2][Sn]([Cl])([Cl])[CH2]CCC`: 1.23 µM (active) and inactive.
On the same count and under the same terms, next, `N#Cc1c(Cl)c(Cl)c(Cl)c(C#N)c1Cl`: 6.73 µM (active) and 15.4 µM (active).

Tested on in the next test: not listed separately
The test can be described thus: qHTS assay to identify small molecule phospholipidosis (PLD) inducers (AID 1259344; active means well fitted curve in the direction sought with a large enough effect; an effect the other way counts as inactive or inconclusive). The note with it: HepG2 phospholipidosis, LipidTOX Red imaging, 24 h; series mostly up to 38.3 µM. The procedure, abridged:
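Cells (HepG2, 900 per well) attach for 4 h, receive LipidTOX Red and compound together, incubate 24 h at 37 C, are fixed 30 min with paraformaldehyde/Hoechst, then imaged at one site per well.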
On to `NC(=O)CN1CCCC1=O`, for which the call was inactive.
On the same count and under the same terms, next, `NN=C(N)N`: “inactive”; `CCCCCCCCCC(CC)c1ccc(S(=O)(=O)O)cc1` (stereo not given): “inactive”; `O=C1Nc2ccc(Cl)cc2C(c2ccccc2)=NC1O` (stereo not given): “inactive”.
